# Sampled rows, rich in hits. Any-hit rate of the full collection: about 3.9%.
# Anthrax LF inh2 = anthrax lethal factor protease inhibition. inhibition, % at 10 µM. 360,000 compounds, 0.12% hits. multiplex microsphere protease cleavage assay, LF. P15917. AID 588501; note: plate controls were buffer without enzyme for full effect and enzyme alone for no effect
# BoNT A protease = inhibitors of Botulinum neurotoxin A light chain protease; 360,000 compounds, 0.17% hits; inhibition, % at 10 µM; multiplex microsphere protease substrate cleavage, flow cytometry; note: plate controls were buffer without enzyme for full effect and enzyme alone for no effect
# CCHFV vOTU inh = blocks the CCHF virus ovarian tumor domain protease; 370,000 compounds, 0.55% hits; CCHFV vOTU protease, Pep-AMC fluorescence; inhibition, % at 11.5 µM; in the data active = inhibition above about 30%; note: 0% = vehicle wells with enzyme and 100% = no enzyme wells
# BoNT F protease = blocks Botulinum neurotoxin F light chain protease. Multiplex microsphere protease cleavage assay, flow cytometry. inhibition, % at 10 µM. 360,000 compounds, 0.22% hits; in the data active = inhibition above about 35%, passing the limit was not always enough; inconclusive = no clear call, values can overlap the other calls; note: plate controls were buffer without enzyme for full effect and enzyme alone for no effect
# Autofluor counter = compound fluorescence in toxin protease inhibitor counterscreen; fluorescence intensity (no concentration beside the values); AID 624483; 360,000 compounds, 3.1% hits; compound autofluorescence counterscreen, microsphere flow cytometry; active compounds read high; in the data active = fluorescence intensity above about 16000; inconclusive = no clear call, values can overlap the other calls
# 3CLpro inhibitor = SARS-CoV 3CLpro protease inhibition. P0C6X7. recombinant SARS-CoV 3CLpro, quenched FRET peptide cleavage. inhibition, % at 6 µM. 290,000 compounds, 0.14% hits. AID 1706; in the data active = inhibition above about 12%
# An asterisk follows results filed as active; ? = inconclusive; . = no result shown. Cut-off read from the data, not from the text of the source, unless noted: active = inhibition above about 30%; inconclusive = no clear call, values can overlap the other calls; inactive = below that.
SMILES,Anthrax LF inh2,BoNT A protease,CCHFV vOTU inh,BoNT F protease,Autofluor counter,3CLpro inhibitor
C=CCNC(=O)CN(C(=O)Cc1ccc(Cl)nc1)c1cccc(Br)c1,.,.,1,.,.,.
CNC(=O)c1csc(-c2ccc(C)cc2)n1,-9,2,-6,3,20516*,6
COC(=O)[C@]12C[C@H](CC(=O)NCc3cccc(C(F)(F)F)c3)C(=O)N(Cc3ccc(Cl)cc3Cl)C1=C[C@H](COCc1ccccc1)O[C@@H]2C,.,.,15,.,.,.
O=C(CSc1nnc(-c2ccccc2F)n1Cc1ccco1)Nc1ccccc1-c1ccccc1,.,.,3,.,.,.
CC1CCN(S(=O)(=O)c2cccc(C(=O)NCc3ccco3)c2)CC1,-3,-1,-8,-3,23763*,4
O=C(CCS(=O)(=O)Cc1ccccc1)N1CCN(c2ccccc2)CC1,3,?,4,4,15228,4
O=C(OC12CCCN(C1)/C(=C/c1ccncc1)C2)c1ccc(F)cc1 (centres undefined),.,.,6,.,.,.
Cc1ccc(/C(O)=C2\C(=O)C(=O)N(CCN(C)C)C2c2ccccc2F)cc1 (centres undefined),-6,?,5,0,20048*,1
CN(Cc1ccccc1)C(=O)OCc1cn(Cc2ccc(F)cc2)nn1,.,.,9,.,.,.
Cc1ccc(CN2CCC=CS2(=O)=O)cc1,.,.,-1,.,.,.
Cc1nn(-c2ccccc2)c(OC(=O)c2cccs2)c1S(=O)(=O)c1ccc([N+](=O)[O-])cc1,-3,0,10,0,16331*,4
CSc1nc2c(=O)[nH]cnc2s1,.,.,-6,.,.,.
Cc1cc2cc(CN(CCCN3CCOCC3)C(=O)NC3CCCCC3)c(=O)[nH]c2cc1C,-2,-1,8,-2,23619*,-5
Cc1cc(NC(=O)CSc2nc3ccccc3n2CC(=O)N2CC(C)CC(C)C2)no1 (centres undefined),-2,?,-5,-1,23778*,0
O=Cc1ccc(Sc2nnc(-c3ccccc3)o2)c([N+](=O)[O-])c1,-7,?,.,4,19318*,0
O=C(COC(=O)C1(c2ccc(F)cc2)CCCC1)NC1CC1,1,-3,-2,-3,17844*,3
CCSc1nnc2n1C(C)(C)Cc1ccccc1-2,0,0,0,1,2678,2
O=C(Nc1cccnc1)c1cc(F)c(F)cc1Cl,0,-1,6,-7,4323,0
CCN(CC)CCCN(Cc1cc2cc(OC)c(OC)cc2[nH]c1=O)C(=O)Nc1ccccc1,-9,0,-13,-1,22160*,8
O=C(CC1Nc2ccccc2NC1=O)Nc1cc(Cl)cc(Cl)c1 (centres undefined),0,-6,2,-8,22648*,-2
CC1CC(=O)N(CC(=O)Nc2ccc3c(c2)OCO3)c2ccccc2S1 (centres undefined),-5,-4,5,-6,17388*,1
Nc1[nH]c(C(=O)c2ccccc2)c(-c2ccc(Cl)cc2)c1C(=O)c1c[nH]c2ccccc12,.,.,-2,.,.,.
CCC1Oc2ccccc2N(CC(=O)NCCc2ccc(OC)c(OC)c2)C1=O (centres undefined),-1,0,3,3,4155,0
COc1ccccc1CNC(=O)CCn1c(=O)[nH]c2ccsc2c1=O,0,?,-6,-8,21437*,5
CCOC(=O)N1CCC(NC(=O)CSc2cc(=O)n(CC)c3ccccc23)CC1,4,3,-6,3,21138*,1
SMILES,Anthrax LF inh2,BoNT A protease,CCHFV vOTU inh,BoNT F protease,Autofluor counter,3CLpro inhibitor
O=[N+]([O-])c1ccc(N2CCCCCC2)c2nonc12,26,53*,14,115*,14674,-7
COc1ccccc1C(C(=O)NC1CCCCC1)N(C(=O)c1csnn1)C1CC1 (centres undefined),5,0,-9,-12,3968,-1
O=C(c1cc(Cl)cc(Cl)c1)N1CC[C@H]2[C@H](CCCN2Cc2cc(F)cc(F)c2)C1,.,.,7,.,.,.
C=CCn1c(SCC(=O)Nc2ccc(CCCC)cc2)nnc1-c1ccc(Cl)cc1,.,.,17,.,.,.
C=C(C)CSc1nnc(-c2cc(-c3ccc(OC)cc3)n[nH]2)n1N,.,.,-4,.,.,.
COc1cccc(C2c3c(oc4ccc(Cl)cc4c3=O)C(=O)N2c2cc(C)on2)c1OC (centres undefined),-5,-1,-9,-2,16528*,2
CCOC(=O)C1=C(C)NC(C)=C(C(=O)OC)C1c1ccco1 (centres undefined),-1,0,4,12,6678,-1
O=C(CCCn1c(SCC(=O)NCC2CCCO2)nc2ccccc2c1=O)NCC1CCCO1 (centres undefined),-1,-2,-1,-4,20974*,3
COc1ccc(N2C(=O)c3ccccc3NC23CCCCC3)cc1,1,0,-22,7,7732,-2
CCC(CC)C(=O)c1c[nH]c(C(=O)NCCCn2ccnc2)c1,0,?,3,-2,22434*,4
CC(=O)Nc1ccc(C(=O)CSc2nc3ccccc3n2CC(=O)N2CCCC2)cc1,-1,0,2,-4,16357*,-6
COc1ccc(S(=O)(=O)Nc2ccc3ccccc3c2)cc1C,1,-4,12,-6,25259*,6
O=C(N/N=C/c1ccc(F)cc1)c1ccc(OCc2ccccc2)cc1,3,0,-6,-2,4597,7
COC(=O)c1cc(NC(=O)Cc2ccccc2[N+](=O)[O-])cc(C(=O)OC)c1,-4,4,-6,3,18194*,-3
Cc1cc(C)cc(NC(=O)OC2CC3CC2[C@H]2CCCCN2[C@H]3C)c1 (some centres undefined),.,.,4,.,.,.
NC1=NC(=O)/C(=C/c2cccs2)S1,-1,-1,10,-2,23925*,4
O=C(C(=O)N1CCN(C(=O)C2CCC2)CC1)c1cccc(C(F)(F)F)c1,.,.,-2,.,.,.
CN(C)S(=O)(=O)c1cccc(C(=O)N/N=C\c2ccccc2)c1,.,.,-7,.,.,.
CCOC(=O)N1CCC(Nc2c(-c3ccccc3)c(=O)c2=O)CC1,0,1,4,5,20189*,-5
O=c1c2cc3cc4c(cc3nc2ncn1Cc1cccnc1)OCO4,.,.,-21,.,.,.
Cc1cccc(NC(=O)c2cc(NC(=O)CCCC(=O)O)ccc2Cl)n1,-10,-2,-5,-7,23857*,-9
COc1cccc(C2=NOC(C(=O)Nc3cccc(C(C)=O)c3)C2)c1 (centres undefined),-3,9,3,11,19143*,-5
Clc1ccc(OCc2nn3c(C4CCCCC4)nnc3s2)c(Cl)c1,-1,-3,1,-4,22251*,2
CC1(C)CC2(CC(C)(C(=O)CSc3nc4ccccc4s3)OC2=O)C(=O)O1 (centres undefined),-2,?,2,0,16350*,0
Cc1ccc(S(=O)(=O)NCC2CCN(C(=O)C(=O)c3cc4ccccc4o3)CC2)cc1,.,.,26,.,.,.
